SARS PLpro yeast – qHTS of Yeast-based Assay for SARS-CoV PLP; Potency, µM (highest dose often 32.9 µM), hits mostly activators; AID 485353, 2010; S. cerevisiae expressing SARS-CoV PLpro, growth rescue; hit rate 0.19% among 330,000; calls by dose curve; note: nearly all actives have a fitted effect of over 55% in size
CHX counter – Cycloheximide Counterscreen for Small Molecule Inhibitors of Shiga Toxin; hit rate 12% among 300,000; cell reporter, cycloheximide protein synthesis inhibition counterscreen; max response, %; in the data active = max response mostly above about 13%, no sharp cut-off; inactive = mostly below about 14%; note: read at 38.3 µM for the half of the compounds with a filed dose
NS1 function inh – qHTS Assay for Inhibitors of Influenza NS1 Protein Function; Potency, µM (highest dose often 46.1 µM); hit rate 0.4% among 270,000; calls by dose curve; note: actives are rising curves; nearly all actives have a fitted effect of over 50% in size
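Compounds were scored for reversing the slow growth caused by influenza A NS1 in S. cerevisiae, measured by optical density at 600 nm. Assay medium contained 2% galactose at pH 6.0; NS1-free yeast of the same strain were the positive control.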
LmPK inh – qHTS Assay for Inhibitors of Leishmania Mexicana Pyruvate Kinase (LmPK) | Q27686 | purified LmPK, Kinase-Glo ATP luminescence, 1 h | Potency, µM (highest dose often 57.5 µM), hits mostly inhibitors | hit rate 0.37% among 290,000 | AID 1721, 2009
Target sequence (Q27686 whole entry, looked up): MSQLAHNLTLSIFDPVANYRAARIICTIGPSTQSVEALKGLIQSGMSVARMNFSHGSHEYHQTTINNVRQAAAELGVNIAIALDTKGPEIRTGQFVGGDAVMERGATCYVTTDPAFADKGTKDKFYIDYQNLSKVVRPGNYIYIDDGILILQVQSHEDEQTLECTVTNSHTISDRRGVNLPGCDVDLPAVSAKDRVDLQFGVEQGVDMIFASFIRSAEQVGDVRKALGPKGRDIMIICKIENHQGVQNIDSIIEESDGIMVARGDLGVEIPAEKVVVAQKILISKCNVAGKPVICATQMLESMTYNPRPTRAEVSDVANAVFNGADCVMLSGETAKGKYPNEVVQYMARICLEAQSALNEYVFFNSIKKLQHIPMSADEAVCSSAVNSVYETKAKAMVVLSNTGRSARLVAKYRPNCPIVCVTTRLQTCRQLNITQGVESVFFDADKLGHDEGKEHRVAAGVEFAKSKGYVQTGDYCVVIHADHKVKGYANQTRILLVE
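Screened at intermediate enzyme activity to detect both inhibitors and activators: LmPK at 0.1 nM, with a 0.5 nM enzyme column as activation reference. PEP 0.5 mM, ADP 0.1 mM; ATP detected by luminescence after 1 h.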
Shiga toxin inh – A qHTS for Small Molecule Inhibitors of Shiga Toxin; Vero cells, Shiga toxin protein synthesis inhibition reporter; inhibition, % at 38.7 µM; hit rate 9.2% among 290,000; in the data active = inhibition mostly above about 28%, no sharp cut-off; inactive = mostly below about 43%
TbPYK inhibitor – qHTS of Trypanosoma Brucei Inhibitors; pyruvate kinase (Trypanosoma brucei), Q57TT1; TbPYK enzyme, Kinase-Glo Plus ATP luminescence, 45 min; Potency, µM (series often up to 76.8 µM), usual class: inhibitors; hit rate 0.12% among 410,000; AID 624173, 2012; note: nearly all actives have a fitted effect of over 50% in size
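T. brucei PYK with substrate was exposed to pin-transferred compounds across a concentration series, then started with 130 uM ADP (final). After 45 min at room temperature, Kinase-Glo Plus luminescence was read, normalized and curve-fitted.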
A number is an active result; n = inactive; u = inconclusive; x = not tested or not shown; + = active, no number; [ ] = another dose, or the depositor's remark. This is one part of a sample in which hits are shown more often than they occur. Unless noted, calls come from the whole dose curve; as a rule, active = well fitted curve in the direction sought with a large enough effect; inconclusive = small, poorly fitted or top-dose-only effect, or another doubt; inactive = no such curve, though single readings can be large; an effect the other way counts as inactive or inconclusive.

SMILES	SARS PLpro yeast	CHX counter	NS1 function inh	LmPK inh	Shiga toxin inh	TbPYK inhibitor
Cc1cccc(C)c1NC(=O)COC(=O)c1c2c(nc3ccccc13)/C(=C\c1ccc3c(c1)OCO3)CCC2	n	18.2	n	n	44.4	n
Cc1c(C(=O)Nc2cccc([N+](=O)[O-])c2)csc1-c1ccccc1	n	45.8	n	n	83.2	n
CC1CCN(C(=O)CSc2nc3c(cnn3-c3ccccc3)c(=O)[nH]2)CC1	n	n	n	n	n	n
Cc1ccc(-n2nc3ccc(NC(=O)c4cccc([N+](=O)[O-])c4C)cc3n2)cc1	n	28	n	n	n	n
O=C(NNC(=S)Nc1ccc(Cl)c(Cl)c1)c1ccccn1	n	37	n	n	87	n
C[C@H](CO)N1C[C@H](C)[C@H](CN(C)C(=O)C2CC2)OCc2cnnn2CCCC1=O	x	x	x	x	x	n
CCn1c(C)c(C2N3CC4(C)CN2CC(C)(C3)C4=O)c2ccccc21 (centres undefined)	x	x	x	x	x	n
CCN(CC)S(=O)(=O)c1ccc(NC(=O)c2ccccn2)cc1	n	30	n	u	96	n
COc1ccc(C(=O)CSc2cc(C)[nH]c(=O)n2)cc1	n	40.2	n	n	64.1	n
C/C(=N\NC(=O)c1cc(C)oc1C)c1ccc2c(c1)OCO2	n	47.5	x	n	121.6	n
C[C@H]1CN([C@@H](C)CO)S(=O)(=O)c2ccc(Br)cc2O[C@H]1CN(C)S(=O)(=O)c1ccccc1	x	x	x	x	x	n
O=C(OCc1cc(=O)n2c(n1)sc1ccccc12)c1cccc(O)c1	n	23	n	n	49	n
O=C(/C=C/c1ccco1)Nc1ccc(Cl)c(S(=O)(=O)N2CCOCC2)c1	n	20	n	n	74	n
COc1cccc(Cn2c(=O)n(Cc3ccccc3)c(=O)c3c2c2cc(OC)ccc2n3C)c1	x	x	x	x	x	n
COc1ccc(C(=O)C(OC(=O)c2ccccc2Cl)c2ccccc2)cc1 (centres undefined)	n	28	n	n	83	n
COc1ccc(C(=O)N/N=C/c2ccc3cccc(O)c3n2)cc1	n	n	x	n	n	n
COCCNC(=O)c1cc(Sc2nnc(C)s2)nc2ccccc12	n	n	n	n	n	x
CCC(=O)NNc1ncnc2ccccc12	n	n	n	n	n	n
O=C(Nc1cccc(C(F)(F)F)c1)N(Cc1ccc(Cl)cc1)CC(O)C(F)(F)F (centres undefined)	n	n	n	n	n	n
CCOc1cc(/C=C2\SC(=S)N(Nc3ccccc3)C2=O)ccc1O	n	55	n	u	62	n
CC(=O)c1cc(-c2ccccc2)n(CC(=O)Nc2ccc(C)cc2C)c1C	x	x	x	x	x	n[15.4 µM]
COc1ccc2nc(SCC(=O)N(C)C3CCCCC3)[nH]c2c1	n	x	x	x	x	n
O=C(NC(=S)Nc1ccc(N2CCCCC2)cc1)c1ccc2c(c1)OCCO2	n	58	n	n	98	n
CC(C)CCNC(=O)C(C)N(Cc1ccc(F)cc1)C(=O)c1ccc(CN2CCCCC2)o1 (centres undefined)	n	n	n	n	n	n
COc1cc(-c2nnc(COC(=O)c3nn(CC(C)C)c(=O)c4ccccc34)o2)cc(OC)c1OC	n	x	x	x	x	n
SMILES	SARS PLpro yeast	CHX counter	NS1 function inh	LmPK inh	Shiga toxin inh	TbPYK inhibitor
COc1ccc(C(=O)Nc2c(F)c(F)c(F)c(F)c2F)cc1OC	x	x	x	x	x	n
COC(=O)c1ccc2c(c1)c(C#Cc1ccccc1)c(-c1ccccc1)n2C	n	60	x	x	+	n
CC(C)(C)NC(=O)[C@H]1CN(Cc2cccnc2)CCN1C[C@@H](O)C[C@@H](Cc1ccccc1)C(=O)N[C@H]1c2ccccc2C[C@H]1O	x	n	x	x	n	n
O=C(O)c1ccc(-c2c[nH]c3ccc(-c4ccccc4)cc23)cc1C1CCCC1	x	x	x	x	x	n
Oc1ccccc1-c1nc2cnccn2c1Nc1ccc2c(c1)OCCO2	n	30	n	n	51	n
CCC(=O)c1ccc(/C=C/c2nc3ccccc3n2C)o1	n	30	x	n	67	n
NCCCC[C@H](NC(=O)[C@@H]1CCCN1C(=O)[C@@H]1CSSC[C@H](NC(=O)CNC(=O)CNC(=O)CN)C(=O)N[C@@H](Cc2ccc(O)cc2)C(=O)N[C@@H](Cc2ccccc2)C(=O)N[C@@H](CCC(N)=O)C(=O)N[C@@H](CC(N)=O)C(=O)N1)C(=O)NCC(N)=O	x	x	x	x	x	n
Cc1cc(N2CCOCC2)n2ncc(-c3ccc(Cl)cc3)c2n1	n	75.2	n	n	119.7	n
CN1CCN(C(=O)CNC(=O)c2cccs2)CC1	n	x	x	x	x	n
Cc1nc2ccc(Br)cc2c(=O)n1Cc1cccs1	x	x	x	x	x	n
NS(=O)(=O)c1ccc(CCNC(=O)C2COc3ccccc3C2)cc1 (centres undefined)	x	x	x	x	x	n
C[C@H](NC(=O)c1ccccc1Cl)C(=O)OCC(=O)N1CC2(C)CC1CC(C)(C)C2 (some centres undefined)	n	12.1	n	n	n	n
CN(C)c1ccc(C=NNC(=O)c2cccnc2)cc1	x	x	x	x	x	n
O=C(Nc1ccccc1)c1ccc(S(=O)(=O)N2CCCCC2)cc1	n	11	n	n	19	n
Cc1ccc(OCCSc2nc(N)cc(N)n2)cc1	n	53	x	n[11.5 µM]	130	n
Cc1cccc(C(=O)Oc2ccc(/C=N/O)cc2)c1	n	48	n	n	45	n
C[C@H]1COC(=O)O1	x	n	x	x	n	x
COC(=O)c1ccc(NC(=O)CCN2C(=O)NC(C)(C)C2=O)cc1	n	x	x	x	x	n
Cc1ccccc1-n1c(-c2csc3ccccc23)n[nH]c1=S	n	n	n	14.1µM	n	u
O=C(Nc1cccc(CNCCc2c[nH]c3ccccc23)c1)c1ccccc1Cl	n	n	n	n	n	n
O=C1C2C3C=CC(C4CC34)C2C(=O)N1/N=C/c1ccc(-c2ccc(Cl)cc2[N+](=O)[O-])o1 (centres undefined)	n	n	n	n	n	n
Cc1cccc(NC(=S)NC(=O)c2ccco2)n1	n	16	n	n	n	n
CCCCN1CC(O)=C(c2nc3ccccc3[nH]2)C1=N	n	47.1	n	n	n	n
CCCCCCCCSC1=CC(=O)C(OC)=C(OC)C1=O	x	x	x	x	x	14.1µM
Cc1ccccc1C(=O)c1cccn1CC(=O)NCc1cccc(Cl)c1	n	50	n	n	42	n
SMILES	SARS PLpro yeast	CHX counter	NS1 function inh	LmPK inh	Shiga toxin inh	TbPYK inhibitor
Cc1cccc(Nc2nc(N)nc(CN3CCN(c4ccccc4)CC3)n2)c1	n	n	n	n	n	n
CC(C)(C)c1ccc(S(=O)(=O)N2CCN(Cc3noc(CCC(=O)N4CCCCC4)n3)CC2)cc1	x	x	x	x	x	n
Cc1ccc(NC(=O)c2ccc(-n3cncn3)c([N+](=O)[O-])c2)cc1F	n	x	x	x	x	n
O=C(Nc1ccsc1C(=O)O)c1cccc(Oc2ccccc2)c1	n	13.6	n	n	n	n
Cc1ccc(NC(=O)c2cnn(-c3ccccc3)c2C)c(C)c1	n	38.2	n	n	n	n
CCc1ccccc1N1C(=O)N(CC(=O)c2ccc(Cl)cc2)c2ccccc2S1(=O)=O	x	x	x	x	x	n
O=C(COc1ccccc1)N1CCN(C(=O)c2ccco2)CC1	n	n	n	n	n	n
Cc1cc(C)c(NC(=O)CNC(=O)COC(=O)CNC(=O)c2ccc(Cl)cc2Cl)c(C)c1	n	x	x	x	x	n
Cc1ccc(/C=N/NC(=O)Cc2cccs2)o1	n	n	n	n	n	n
